Hits are enriched below; roughly 9.3% of the tested compounds scored in any of these assays.
ELG1 genotoxic = qHTS screen for small molecules that induce genotoxicity in human embryonic kidney (HEK293T) cells expressing luciferase-tagged ELG1. HEK293T ELG1-luciferase reporter, luminescence, 16 h. Potency, µM (top dose mostly 46 µM), without a hit: top-dose activity change, positive = activation, hits mostly activators. 330,000 compounds, 1.3% hits. AID 504466, 2011; also: % of control where 0% means no effect; nearly all actives have a fitted effect of over 60% in size
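HEK293T cells expressing luciferase-tagged ELG1 were exposed to compound or DMSO vehicle for 16 hr at 37 °C and 5% CO2. Luciferase activity was then measured with ONE-Glo after 30 min at room temperature.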
ELG1 DNA repair = qHTS screen for small molecules that inhibit ELG1-dependent DNA repair in human embryonic kidney (HEK293T) cells expressing luciferase-tagged ELG1. 330,000 compounds, 2.3% hits. Potency, µM (highest dose often 46.1 µM), for inactives: at the highest dose activity change, negative = inhibition, actives largely listed as inhibitors. HEK293T ELG1-luciferase reporter, luminescence, 16 h; DNA damage induced by 5-fluorouridine. AID 504467, 2011; also: % is scaled to controls: 0 for no effect and ±100 for the full control effect; nearly all actives have a fitted effect of over 55% in size
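Luminescence from the luciferase reporter, measured 30 min after ONE-Glo reagent at room temperature, was the read-out. Beforehand, 2,000 cells per well were exposed for 16 hr at 37 °C to 5-fluorouridine together with compound or vehicle.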
NPC1 prom act = qHTS Assay for NPC1 Promoter Activators; Huh7 NPC1 promoter luciferase reporter, 24 h; Potency, µM (top dose mostly 9.22 µM), for the others: at the top dose activation, most hits filed as activators; 320,000 compounds, 2.4% hits; also: % of control where 0% means no effect; nearly all actives have a fitted effect of over 60% in size
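Quantitative HTS used a cell-based reporter: Huh7 cells stably bearing the NPC1 promoter upstream of luciferase were treated with compounds for 24 h, and promoter activation was read as luminescence.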
Rab9 prom act = qHTS Assay for Rab9 Promoter Activators; Huh7 Rab9 promoter-luciferase reporter, luminescence, 24 h; Potency, µM (series often up to 9.22 µM), for the others: at the top dose activation, negative = inhibition, most hits filed as activators; 320,000 compounds, 2.8% hits; also: % of control where 0% means no effect; nearly all actives have a fitted effect of over 60% in size
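Huh7 cells stably carrying a Rab9 promoter-luciferase reporter, 1500 cells per well in OP-MEM I with 10% FBS, treated with compound 24 hours at 37C. Luciferase activity read by luminescence after 10 minutes with Amplite reagent.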
FLuc counter = qHTS profiling assay for firefly luciferase inhibitor/activator using purifed enzyme and Km concentrations of substrates (counterscreen for miR-21 project); Luciferin 4-monooxygenase (Photinus pyralis), P08659; purified FLuc, Km substrates, luminescence inhibition; Potency, µM (highest dose often 57.5 µM), inactives show at the top dose activity change, negative = inhibition, most hits filed as inhibitors; 360,000 compounds, 6.9% hits; AID 588342, 2011;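 also: plate controls were vehicle for no effect and reference inhibitor for full effect; nearly all actives have a fitted effect of over 55% in size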
Target sequence (P08659 whole entry, looked up): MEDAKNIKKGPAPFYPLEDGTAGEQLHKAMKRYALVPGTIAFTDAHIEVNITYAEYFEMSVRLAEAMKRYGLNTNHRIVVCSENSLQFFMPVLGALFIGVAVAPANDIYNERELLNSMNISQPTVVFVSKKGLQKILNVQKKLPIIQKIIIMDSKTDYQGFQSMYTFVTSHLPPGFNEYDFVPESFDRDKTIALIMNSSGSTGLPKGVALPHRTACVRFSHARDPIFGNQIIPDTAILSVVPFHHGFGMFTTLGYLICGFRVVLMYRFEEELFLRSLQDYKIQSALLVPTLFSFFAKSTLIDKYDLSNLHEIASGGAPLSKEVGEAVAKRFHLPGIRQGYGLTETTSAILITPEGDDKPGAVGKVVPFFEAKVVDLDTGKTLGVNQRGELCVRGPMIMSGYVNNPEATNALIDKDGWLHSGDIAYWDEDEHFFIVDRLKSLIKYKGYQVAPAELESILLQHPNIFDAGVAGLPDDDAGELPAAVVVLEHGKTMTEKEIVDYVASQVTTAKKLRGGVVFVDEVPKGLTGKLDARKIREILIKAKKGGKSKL
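Purified P. pyralis luciferase, 10 nM final, with Km-level 10 uM D-luciferin and 10 uM ATP in 50 mM Tris acetate pH 7.5, 10 mM Mg acetate, 0.01% Tween-20, 0.05% BSA; 6-point qHTS titration about 60 µM downward; luminescence read.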
SMN2 splice up = qHTS Assay for Enhancers of SMN2 Splice Variant Expression | HEK293 SMN2-luciferase splicing reporter, luminescence, 30-36 h | Potency, µM (top dose mostly 46.1 µM), inactives show top-dose activity change, positive = activation, most hits filed as activators | 210,000 compounds, 2.8% hits | AID 1458, 2008; also: % of control where 0% means no effect; nearly all actives have a fitted effect of over 55% in size
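HEK293 cells carry an SMN2 minigene-luciferase reporter in which exon 7 inclusion puts luciferase in frame. Cells were seeded at 2000 cells/well, attached for 10-12 hours, then exposed to compounds for 30-36 hours at 37C before ONE-Glo luminescence.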
An asterisk follows results filed as active; u = inconclusive; x = no result given; [ ] = dose if it differs, or a comment. Calls follow the shape of the dose curve; as a rule, active = well fitted curve in the direction sought with a large enough effect; inconclusive = small, poorly fitted or top-dose-only effect, or another doubt; inactive = no such curve, though single readings can be large; an effect the other way counts as inactive or inconclusive. Potency is read from the fitted curve at half-maximal effect.

SMILES	ELG1 genotoxic	ELG1 DNA repair	NPC1 prom act	Rab9 prom act	FLuc counter	SMN2 splice up
COc1ccc(OC)c(NC(=O)COC(=O)CCCN=C2NS(=O)(=O)c3ccccc32)c1	0%	-5%	x	x	x	x
Cc1nn(-c2ccccc2)c(C)c1/C=N/NC(=O)c1cc(C2CC2)[nH]n1	u	-1%	3%	3%	17µM*	u
Cc1ccc(C)c(S(=O)(=O)N/N=C/c2ccc(N(C)C)cc2)c1	1%	2%	-4%	-1%	-19%	x
CCOC(=O)N1CCN(C(=O)CSc2nc3c([nH]c4ccccc43)c(=O)n2CCOC)CC1	-8%	7.3µM*	3%	0%	1%	x
COc1ccc(OC)c(/C=N/NC(=O)c2cc3c(OC)c(OC)ccc3[nH]2)c1	0%	u	-2%	3%	4.8µM*	17%
COc1ccc(-c2cccc(NS(=O)(=O)c3cc([N+](=O)[O-])ccc3Cl)c2)nn1	0%	4%	0%	2%	-15%	x
COc1ccc(/C=N/n2c(N)nc3ccccc32)cc1OC	17%	u	u	26%	5.4µM*	29%
CCOC(=O)c1nn(-c2ccc(Cl)cc2)cc1O	u	u	u	u	11µM*	x
CN(C)S(=O)(=O)c1cccc(NC(=O)CSc2nc3ccccc3n2-c2ccccc2)c1	-6%	18µM*	-4%	2%	0%	-39%
O=C1/C(=C\c2cccnc2)CCc2ccccc21	12%	u	-7%	4%	6µM*	x
O=S(=O)(Nc1cccnc1)c1ccc(Br)c2ccccc12	-4%	2%	6%	0%	-13%	x
O=C(/C=C/c1ccco1)N1CCc2ccccc21	1µM*	u	1.8µM*	0.79µM*	2.1µM*	10µM*
Cc1ccc(NC(=O)CSc2nccn2Cc2ccccc2)cc1C	3%	u	18%	u	u	x
Cc1ccc(N(CC(=O)Nc2ccc(-c3nc4ccc(C)cc4s3)cc2)S(C)(=O)=O)cc1	u	u	u	u	7.6µM*	37%
O=C(c1cnn(-c2ccccc2)c1)c1cc(Br)ccc1O	1%	12%	-2%	1%	6%	x
COc1cc(C(=O)OCC(=O)Nc2c(F)c(F)c(F)c(F)c2F)cc(OC)c1OC	3%	26µM*	0%	15%	0%	-8%
Cc1nc(NC(=O)c2ccccc2)sc1-c1csc(Nc2cccc(Cl)c2)n1	-7%	u	0%	2%	u	-33%
COc1ccc(CNC(=O)/C=C/c2ccccc2[N+](=O)[O-])cc1	1%	4%	-3%	-1%	0%	3%
Cn1ccnc1C(=O)c1cc(SCC(=O)NCc2ccccc2)nc2ccccc12	-1%	8.2µM*	-15%	-1%	-12%	-5%
Cc1csc2nc(-c3cccc(NC(=O)c4c(F)cccc4F)c3)cn12	x	x	x	x	21µM*	x
CCN(CC)C(=O)CSc1nc2c(sc(=S)n2-c2ccccc2)c(=O)n1Cc1ccco1	-24%	23µM*	-3%	1%	1%	-17%
O=C(Nc1cc([N+](=O)[O-])ccc1O)c1cccc([N+](=O)[O-])c1	10%	28%	u	u	u	x
NC(=O)c1ccccc1OCC(=O)Nc1ccc(Cl)c(Cl)c1	1.2µM*	u	0.35µM*	0.35µM*	0.67µM*	x
Cn1c(CNC(=O)C(Cc2ccccc2)NC(=O)c2cccc(F)c2)cc(=O)n(C)c1=O (configuration not stated)	-1%	18%	0%	1%	-4%	x
O=C(N/N=C/c1cn(-c2cccs2)nc1-c1ccccc1)c1ccccc1Br	3%	u	7%	8%	6.7µM*	u
SMILES	ELG1 genotoxic	ELG1 DNA repair	NPC1 prom act	Rab9 prom act	FLuc counter	SMN2 splice up
CCCCOc1ccc(C(=O)Nc2nc3c(s2)CC(C)CC3)cc1 (configuration not stated)	x	x	x	x	-13%	x
COc1cccc(/C(C#N)=C/c2c(-c3ccc(Cl)cc3)nc3c(C)cccn23)c1	-17%	15µM*	-2%	-6%	6%	-8%
CCCCn1c(N)c(N(CCOC)C(=O)c2cccc(S(=O)(=O)N(CC)c3ccccc3)c2)c(=O)[nH]c1=O	1%	18%	3%	-9%	4%	x
CCCCN(C(=O)c1nn(C)c(=O)c2ccccc12)c1c(N)n(CC(C)C)c(=O)[nH]c1=O	0%	7%	-5%	1%	4%	x
CN(C(=O)c1cccc(NC(=O)C2CCCN(C(=O)OC(C)(C)C)C2)c1)C1CCCC1 (configuration not stated)	-2%	u	x	x	x	x
CSc1nsc(/C=C/Nc2ccc(O)cc2C)c1C#N	-2%	u	-1%	5%	12µM*	-4%
O=C(O[C@@H]1Cc2c(O)cc(O)cc2OC1c1ccc(O)c(O)c1)c1cc(O)c(O)c(O)c1 (some centres not stated)	x	x	x	x	x	3%
CCc1nc(-c2cc(S(=O)(=O)N3CCN(c4ccccc4)CC3)ccc2OC)no1	x	x	x	x	1%	x
CC(/C=C/c1ccccc1)=N\NC(=O)c1ccc2c(c1)OCCO2	2%	3%	-6%	-5%	u	-6%
CCOc1ccc(CNC(=O)c2cnc3c(C)cccn3c2=O)cc1	x	x	x	x	1%	x
c1ccc2sc(SCSc3nc4ccccc4s3)nc2c1	9%	u	12%	6%	u	-1%[9.22 µM]
COC(=O)/C(=C/c1c[nH]c2ccccc12)[N+](=O)[O-]	-2%	u	5%	12%	19µM*	x
CCCN(C(=O)c1cc(S(=O)(=O)N2CCCCCC2)ccc1OC)C1CCS(=O)(=O)C1 (configuration not stated)	0%	2%	-1%	2%	3%	x
O=C(c1cc(-c2ccccc2O)on1)N1CCc2ccccc2C1	16%	u	-5%	6%	u	21%
CC1Cc2ccccc2N1S(=O)(=O)c1cccc(C(=O)N2CCN(c3ncccn3)CC2)c1 (configuration not stated)	-14%	19%	-11%	25%	2%	0.56µM*
Cc1ccc(-c2nnc(SCC#CCOC(=O)c3ccco3)o2)cc1	u	0%	5%	u	17µM*	-2%
COc1ccccc1N(CC(=O)Nc1ccccc1)S(=O)(=O)c1cccs1	-1%	-2%	2%	0%	-8%	x
Cc1cccc(C(=O)Nc2ccc3ccccc3c2)c1	u	u	u	0.63µM*	2.4µM*	x
CC(C)CNC(=S)N(Cc1ccco1)Cc1cc2cc3c(cc2[nH]c1=O)OCCO3	-2%	10µM*	-4%	-5%	-1%	-15%
CCOC(=O)C(C(=O)Nc1nc2ccccc2s1)C1CCCCC1 (configuration not stated)	-1%	-5%	4%	2%	-1%	-20%

Bioassay records (PubChem)
